# AmpC inh detg – blocks E. coli AmpC beta-lactamase in detergent assay; AmpC hydrolysis of nitrocefin, absorbance 480 nm, 0.01% Triton; hit rate 0.041% among 370,000; Potency, µM (doses to about 114 µM), without a hit: top-dose activity change, negative = inhibition, usual class: inhibitors;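 further: potency means the concentration at half of the fitted maximal effect; 0% = no-compound wells and -100% = no-enzyme wells; nearly all actives have a fitted effect of over 25% in size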
# Target sequence (P00811 whole entry, looked up): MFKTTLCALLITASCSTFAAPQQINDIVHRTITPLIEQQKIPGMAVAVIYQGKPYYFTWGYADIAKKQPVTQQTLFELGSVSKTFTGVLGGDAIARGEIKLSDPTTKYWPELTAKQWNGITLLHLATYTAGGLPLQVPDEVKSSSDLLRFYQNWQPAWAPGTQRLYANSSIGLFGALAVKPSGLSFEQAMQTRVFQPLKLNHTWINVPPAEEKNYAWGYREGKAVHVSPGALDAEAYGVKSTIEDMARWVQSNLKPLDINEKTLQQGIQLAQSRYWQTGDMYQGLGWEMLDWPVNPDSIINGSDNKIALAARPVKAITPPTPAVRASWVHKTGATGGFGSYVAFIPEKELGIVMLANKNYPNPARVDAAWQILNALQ
#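 AmpC (5.3 nM in the dispensed reagent) in 20 mM phosphate pH 7.0 with 0.01% (detergent screen) or 0.0001% Triton X-100 was preincubated with compounds for 15 min at room temperature. Nitrocefin was then added from an 800 uM solution, and hydrolysis was followed at 480 nm.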
# AmpC inh no detg – blocks E. coli AmpC beta-lactamase in detergent-free assay. AmpC nitrocefin hydrolysis, absorbance 480 nm, 0.0001% Triton. Potency, µM (doses to about 57.1 µM), for inactives: at the top dose activity change, negative = inhibition, most hits filed as inhibitors. hit rate 0.52% among 330,000. AID 485341;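 further: potency means the concentration at half of the fitted maximal effect; plate controls were no compound for no effect and no enzyme for full effect; nearly all actives have a fitted effect of over 20% in size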
#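 20 mM phosphate pH 7.0 + 0.01% (detergent screen) or 0.0001% Triton X-100; 5.3 nM AmpC reagent; cpd preinc 15 min RT; nitrocefin (800 uM stock) to start; A480 q20 s × 4 min; Activity was normalised to no-enzyme and no-compound control wells.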
# Shiga toxin inh – inhibitors of Shiga toxin in Vero cells | Vero cells, Shiga toxin protein synthesis inhibition reporter | inhibition, % at 38.7 µM | hit rate 9.2% among 290,000 | AID 2315; in the data active means inhibition mostly above about 28%, no sharp cut-off; inactive means mostly below about 43%; further: 0% is about no effect
# AMA1 RON2 block – AMA1-RON2 (P. falciparum) interaction inhibition. AlphaScreen AMA1-biotinylated RON2 peptide binding. Potency, µM (highest dose often 58.2 µM), inactives show top-dose activity change, negative = inhibition, usual class: inhibitors. hit rate 0.2% among 360,000. AID 720542;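 further: potency means the concentration at half of the fitted maximal effect; 0% = vehicle wells and -100% = peptide control; nearly all actives have a fitted effect of over 45% in size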
#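 AMA1 (3D7) with his tag at 25 nM final met compounds first, then biotinylated RON2 peptide at 25 nM; detection used donor plus acceptor beads, 10 µg/mL apiece, read by AlphaScreen after 30 min at room temperature.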
# CHX counter – counter-screen for Shiga toxin inhibitors: cycloheximide protein synthesis inhibition | max response, % | hit rate 12% among 300,000 | cell reporter, cycloheximide protein synthesis inhibition counterscreen | AID 2314; in the data active means max response mostly above about 13%, no sharp cut-off; inactive means mostly below about 14%; further: read at 38.3 µM for the half of the compounds with a filed dose; 0% is about no effect
# SARS PLP yeast – SARS-CoV PLP inhibition in yeast | hit rate 0.19% among 330,000 | Potency, µM (series often up to 32.9 µM), inactives show at the top dose activity, positive = growth rescue, actives largely listed as activators | S. cerevisiae expressing SARS-CoV PLpro, growth rescue; calls by dose curve; further: potency means the concentration at half of the fitted maximal effect; 0% is about no effect; nearly all actives have a fitted effect of over 55% in size
# * marks the source's active call; other numbers are inactive results; ? = inconclusive; / = no result shown; [ ] = dose if it differs, or a comment. The entries come from a sample that favours hits as a whole. Unless noted, the call rests on the fitted dose curve; in most records, active means well fitted curve in the direction sought with a large enough effect; inconclusive means small, poorly fitted or top-dose-only effect, or another doubt; inactive means no such curve, though single readings can be large; an effect the other way counts as inactive or inconclusive.
SMILES,AmpC inh detg,AmpC inh no detg,Shiga toxin inh,AMA1 RON2 block,CHX counter,SARS PLP yeast
Nc1ccccc1SSc1ccccc1N,6%,-41%,127*,-9%,69*,-25%
Cc1cc(C(=O)NC2CCCCC2)c(C)n1-c1ccc(F)cc1,-1%,-14%,77*,-4%,46*,-5%
O=C(CCS(=O)(=O)c1cccc2nonc12)N1CC(=O)N(CCc2ccccc2)C(=O)C1,-2%,27%,-8,2%,-5,0%
CCOC(=O)c1sc(N/N=C/c2ccccc2)nc1C,-12%,60%,34*,17%,85*,-8%
CC(C(=O)NN)n1nnc(N2CCOCC2)n1 (centres undefined),-4%,-10%,-7,19%,-2,-1%
CCc1ccc(NC(=O)N(CCN2CCOCC2)Cc2ccc3c(c2)CCCN3CC)cc1,1%,182%,37,?,25*,?
CCn1cc(C(=O)Nc2sc(C)c(C)c2C(=O)OC)cn1,-8%,-16%,25*,16%,9,-4%
CC(C)COC(=O)c1ccc2c(c1O)C(=O)c1ccccc1C2=O,1%,-21%,66*,-19%,34*,9%
CC1=C(C(=O)OCCOC(C)C)C(c2cccc3ccccc23)NC(=O)N1 (centres undefined),/,/,/,-15%,/,/
CCOC(=O)C1CCN(c2ncnc3c(C)csc23)CC1,5%,14%,67*,1%,48*,-4%
CC(=O)/C=C/n1c(=S)oc2ccccc21,-9%,-4%,35,8%,32*,-82%
CCOc1ccc(NC(=O)c2cccc(OC(=S)N3CCOCC3)c2)cc1,-4%,3%,5,-4%,11*,1%
Cc1ccc(S(=O)(=O)N(C)C)cc1NC(=O)COC(=O)CCC1CCCC1,-6%,4%,/,1%,/,8%
CCOc1ccc(N/C=C/C(=O)c2ccc(OC)c(OC)c2)cc1,-1%,59%,82*,2%,41*,-2%
CCCCn1nc(C(=O)N(CCOC)c2c(N)n(CCCC)c(=O)[nH]c2=O)c2ccccc2c1=O,6%,-19%,/,-2%,/,-3%
S=C1NC2=C(CCC/C2=C\c2ccccc2)C(c2ccccc2)N1 (centres undefined),-12%,11µM*,-2,-6%,-1,-3%
CC(=O)Nc1cccc(C(=O)/C=C/c2ccc[nH]2)c1,9%,-30%,54*,-17%,26*,-1%
CCOc1cc(NC(=O)c2ccccn2)c(OCC)cc1NC(=O)c1ccc(C)cc1,-7%,-9%,-17,46%,6,-2%
CCCCn1c(NS(=O)(=O)c2ccc(C)cc2)c(S(=O)(=O)c2ccccc2)c2nc3ccccc3nc21,-8%,-13%,-5,-1%,-5,-7%
O=C(/C=C/c1ccc(Br)cc1)c1ccc(NC2=NCCCS2)cc1,1%,14µM*,7,-28%,11,-10%
N#C/C(=C\c1c[nH]c2ccccc12)C(=O)NC1CC1,?,-23%,36*,1%,56*,-17%
CCOC(=O)c1sc(NC(=O)c2ccccc2OCC)nc1C,4%,-31%,69,5%,36*,2%
COc1cccc(CNC(=O)c2ccc(Cn3c(SCc4ccccc4)nc4cccnc43)cc2)c1,3%,/,/,/,/,/
CCN1CCN(Cc2ccc(C)cc2)CC1,-24%,-17%,-10,-5%,-1,11%
N#Cc1c(/N=C\c2ccc(O)c([N+](=O)[O-])c2)sc2c1CCCC2,-3%,-61%,45,-9%,44*,-2%
SMILES,AmpC inh detg,AmpC inh no detg,Shiga toxin inh,AMA1 RON2 block,CHX counter,SARS PLP yeast
O=Cc1cn(Cc2ccc([N+](=O)[O-])cc2)c2ccccc12,3%,-19%,-16,9%[2.32 µM],-3,-8%
COc1ccc(C(=O)Nc2ccnn2C2CCN(C(=O)CCC(F)(F)F)CC2)cc1,-8%,3%,42*,-10%,24*,2%
C=CS(=O)(=O)c1sc(Cl)c(N2CCOCC2)c1[N+](=O)[O-],?,28µM*,21,-22%,16*,-6%
CCCNC(=O)COC(=O)c1cc(-c2ccc(OC)cc2)nc2ccccc12,1%,0%,14,23%,13*,-9%
O=C(O)c1cn(-c2ccccc2)nc1-c1ccc(F)cc1,2%,-16%,-11,1%,-3,-4%
COc1ccc(N2CCN(c3ccc(C(=O)O)cc3[N+](=O)[O-])CC2)cc1,-6%,-12%,31,-6%,12*,1%
O=[N+]([O-])c1cccc(/C=C/c2ccncc2)c1,-6%,-13%,37,5%,22*,-6%
COc1cc(N=Nc2ccc3ccccc3c2)ccc1O,1%,-24%,/,?,47*,-17%
O=C(C1COc2ccccc2O1)N1CCc2ccccc2C1 (centres undefined),3%,-10%,60*,8%,29*,29%
CC(C)CN(C(=O)COC(=O)c1ccccc1Sc1ccccc1C#N)C1CCS(=O)(=O)C1 (centres undefined),1%,124%,8,-3%[2.32 µM],-3,13%
COc1cccc2c3c(c(=O)[nH]c12)CCC(C)(C)O3,?,-8%,36,-10%,13*,-8%
O=C(/C=C/c1ccccc1)NC(=S)Nc1ccccc1,-19%,28%,/,9%,25*,8%
CC(=O)Nc1ccc(C2CC(c3ccc(Cl)cc3)=NN2c2ccccc2)cc1 (centres undefined),-10%,23%,-5,40%,9,-7%
CN(C)c1ccc(/C=N/NC(=O)c2ccn(C)n2)cc1,3%,-6%,34*,-11%,33*,-2%
CCOc1ccc(NC(=O)CCNS(=O)(=O)c2ccc3c(c2)oc(=O)n3C)cc1,-1%,-4%,-5,7%,6,0%
CCOc1cc(S(=O)(=O)Nc2ncn[nH]2)ccc1Br,1%,-11%,-5,9%,1,-4%
CCOC(=O)C1(CCc2ccccc2)CCN(C2Cc3ccccc3C2)CC1,-2%,-28%,76*,-9%,27*,-1%
C[C@@H](NC(=O)[C@@H]1Cc2ccccc2CN1)C(=O)NC1CCCCC1,-5%,-6%,14,10%,9,-5%
CCOc1ccc(/C=N/n2cnnc2)cc1,-4%,-13%,1,11%,-2,2%
O=C(CNc1ccccc1)Nc1ccc(F)cc1,-1%,-24%,118*,3%,75*,-2%
Cc1cccc2c1-c1sc(C(=O)NCCCN3CCC(C)CC3)cc1CO2,-12%,46%,-13,3%,3,15%
COc1ccc(-c2nnn(-c3cc(Cl)cc(Cl)c3)c2N)cc1,-5%,-20%,27,-11%,16,0%
Brc1c(OCCOCCn2cncn2)ccc2ccccc12,-2%,66%,27*,2%,20*,-7%
